The values that follow come from PubChem BioAssay AID651939 (The Scripps Research Institute Molecular Screening Center, 2012).

This is one part of the list. A number with no mark means an inactive call. Activity calls are given as the source filed them. Cut-off read from the data, not from the text of the source: active = IC50 below about 9 µM; inactive = the rest.

The nature of this assay: binders of control antibody PG126, dose response, counter-screen for PG9 antibody binder project, biochemical, TR-FRET, distinct HIV envelope site (AID 651939). As to conditions: TR-FRET binding to antibody PG126, counterscreen. (The purpose of a counterscreen is to sort out artefacts and off-target activity.)
The term IC50 denotes the midpoint of a concentration-inhibition curve. On to `COC(=O)C1=C(C)N(Cc2ccccc2C(F)(F)F)C(=NCc2ccc(OC)cc2)NC1c1cccc(C(F)(F)F)c1` (configuration not stated), for which the IC50 is greater than 67 µM.
For `O=C(Nc1nnc(-c2ccccc2F)s1)c1ccccc1F`, the IC50 was 17.9 µM.
For `S=c1[nH]c2ccccc2c2ccccc12`, the IC50 was 60.4 µM.
As for `O=C(Oc1ccccc1)Oc1ccc2c(c1)oc(=O)c1ccccc12`, the IC50 is 4.13 µM (active).
With `CC1(C)Cc2ccccc2-c2[nH]c(=S)[nH]c(=O)c21`, the IC50 was 66.1 µM.
As to `Cc1cccc(Nc2nc3c(S(=O)(=O)c4ccccc4)nnn3c3ccccc23)c1C`, the 50% inhibitory concentration (IC50) is 3.75 µM (active).
Consider `COc1ccc(-c2c(C)nn3c(N4CCC(C(=O)N5CCCCC5)CC4)cc(C)nc23)cc1OC`, for which the IC50 was greater than 67 µM.
